Among the data in ChEMBL document CHEMBL4296183, “CO-ADD screening of NIH NCI Natural Product Set III” (2020) are Inhibition values, retold here.

One experiment relates to Acinetobacter baumannii. Description: Antibacterial activity against Acinetobacter baumannii ATCC 19606 (CO-ADD:GN_034); MIC in CAMBH media using NBS plates, by Resazurin F(560/590). Type of experiment: functional. As to conditions: Concentration 20 uM, ASSAY_TEST Inhibition of Bacterial Growth, detection method Resazurin, Fluorescence (ex560/em590), MEDIA CAMHB, plate type 384well, CORNING #3640, time 18 hr.
As for `CC(=O)Oc1ccc2ccc(=O)oc2c1OC(C)=O`, the Inhibition was -10.5%.

As to `CCC1OC(=O)C(C)C(OC2CC(C)(O)C(O)C(C)O2)C(C)C(O)C(C)(O)CC(C)C(=O)C(C)C(O)C1C` (stereo not given), the Inhibition is reported as -2.14%.

Consider `COc1cc([C@@H]2c3cc4c(cc3[C@@H](OC3OC5CO[C@@H](c6cccs6)OC5C(O)C3O)[C@H]3COC(=O)[C@H]23)OCO4)cc(OC)c1O` (stereo not given in full), for which the Inhibition was -1.54%.

Take `O=c1oc2cc(O)ccc2c2oc3cc(O)ccc3c12` [COUMESTROL]: the Inhibition is listed as -8.94%.

Consider `CC1(C)CCCC2(C)C3=C(CCC12)C(=O)OC3` (stereo not given), for which the Inhibition is given as -0.35%.

Turning to `CC[C@]1(O)C[C@H]2CN(CCc3c([nH]c4ccccc34)[C@@](C(=O)OC)(c3cc4c(cc3OC)N(C=O)[C@H]3[C@@](O)(C(=O)OC)[C@H](OC(C)=O)[C@]5(CC)C=CCN6CC[C@]43[C@@H]65)C2)C1.O=S(=O)(O)O` [VINCRISTINE SULFATE], the Inhibition is listed as -6.71%.

As for `CC(=O)CCCCn1c(=O)c2c(ncn2C)n(C)c1=O` [PENTOXIFYLLINE], the Inhibition came to 0.79%.

As to `CN1CCc2cc3c(cc2C(=O)Cc2ccc4c(c2C1)OCO4)OCO3.Cl` [PROTOPINE HYDROCHLORIDE], the Inhibition is -4.7%.

For the molecule `O=c1oc2c(O)c(O)cc3c(=O)oc4c(O)c(O)cc1c4c23` [ELLAGIC ACID], the Inhibition is on record as -6.11%.

For `COc1ccc2c(c1OC)C(=O)O[C@@H]2[C@H]1c2c(cc3c(c2OC)OCO3)CCN1C` [NOSCAPINE], the Inhibition is on record as -5.12%.

Regarding `CCCCCc1cc(O)cc2c1Oc1cc(O)cc(C(=O)CCCC)c1C(=O)O2`, the Inhibition is given as -18.85%.

As for `COC(=O)C1C(O)CCC2CN3CCc4c([nH]c5ccccc45)C3CC21` (stereo not given), the Inhibition is reported as -5.08%.

Consider `COc1ccc(C2CC(=O)c3c(O)cc(OC4OC(CO)C(O)C(O)C4OC4OC(C)C(O)C(O)C4O)cc3O2)cc1O` (stereo not given), for which the Inhibition is on record as -4.03%.

Take `CC1(C)CC23C4COC(=O)C2CCC1C3CC4=O` (stereo not given): the Inhibition is given as -5.6%.

`CC1(C)C(=O)N2c3ccccc3C3(CC(N4C(=O)c5ccccc5C4=O)C(=O)O3)C2N1C(=O)OCc1ccccc1` (stereo not given): the Inhibition is on record as -16.59%.

As to `COC(=O)NC1C(C)OC(OC2C/C=C(/C)C3C=CC4C(OC5CC(OC6CCC(OC7CC(O)C(OC8CCC(O)C(C)O8)C(C)O7)C(C)O6)C(OC(C)=O)C(C)O5)C(C)CC(C)C4C3(C)/C(O)=C3/C(=O)OC4(CC(C=O)=CC(O)C4/C=C\2C)C3=O)CC1(C)[N+](=O)[O-]` (stereo not given), the Inhibition is on record as -13.61%.

With `C=C1C(=O)O[C@@H]2[C@H]3O[C@]3(C)CC/C=C(\C)CC[C@@H]12`, the Inhibition is on record as 3.45%.

As to `CC(C)=CC(=O)OC1C2C(C)C(=O)OC2C(O)C(C)C2C=CC(=O)C21C` (stereo not given), the Inhibition is reported as -2.16%.

Turning to `COc1cc2c(c(OC)c1OC)-c1ccc(OC)c(=O)cc1[C@@H](NC(C)=O)CC2` [COLCHICINE], the Inhibition is -6.56%.

On to `COC(=O)[C@@H]1[C@H]2C[C@@H]3c4[nH]c5ccccc5c4CCN3C[C@@H]2CC[C@@H]1O`, for which the Inhibition is given as -4.53%.

As to `COc1cc(C)c2c(c1C=O)Oc1c(c(C)c(O)c3c1C(O)OC3=O)OC2=O` (stereo not given) [STICTIC ACID], the Inhibition is -4.46%.

As for `C[C@@H]1C(=O)C[C@H]2C(C)(C)CCC[C@]2(C)[C@@]1(O)CCc1ccoc1`, the Inhibition was -8.38%.

Consider `CCC1NC(=O)C(NC(=O)c2ncccc2O)C(C)OC(=O)C(c2ccccc2)NC(=O)C2CC(=O)CCN2C(=O)C(Cc2ccccc2)N(C)C(=O)C2CCCN2C1=O` (stereo not given), for which the Inhibition was -3.49%.

For `COC(=O)C1C2CC3c4[nH]c5cc(OC)ccc5c4CCN3CC2CC(OC(=O)CCc2cc(OC)c(OC)c(OC)c2)C1OC` (stereo not given), the Inhibition is -10.91%.

`COc1ccc2c(c1)O[C@H]1c3ccc(O)cc3OC[C@@H]21`: the Inhibition is reported as -10.59%.

The subject of the next experiment is Escherichia coli. Description: Antibacterial activity against Escherichia coli ATCC 25922 (CO-ADD:GN_001); MIC in CAMBH media using NBS plates, by Resazurin F(560/590). The format is functional. The conditions noted are these: Concentration 20 uM, ASSAY_TEST Inhibition of Bacterial Growth, detection method Resazurin, Fluorescence (ex560/em590), MEDIA CAMHB, plate type 384well, CORNING #3640, time 18 hr.
In the case of `CC(=O)Oc1ccc2ccc(=O)oc2c1OC(C)=O`, the Inhibition was found to be 2.34%.

Regarding `CCC1OC(=O)C(C)C(OC2CC(C)(O)C(O)C(C)O2)C(C)C(O)C(C)(O)CC(C)C(=O)C(C)C(O)C1C` (stereo not given), the Inhibition is listed as 7.74%.

Take `COc1cc([C@@H]2c3cc4c(cc3[C@@H](OC3OC5CO[C@@H](c6cccs6)OC5C(O)C3O)[C@H]3COC(=O)[C@H]23)OCO4)cc(OC)c1O` (stereo not given in full): the Inhibition came to 1.68%.

Turning to `O=c1oc2cc(O)ccc2c2oc3cc(O)ccc3c12` [COUMESTROL], the Inhibition stood at 2.17%.

For the molecule `CC1(C)CCCC2(C)C3=C(CCC12)C(=O)OC3` (stereo not given), the Inhibition was found to be 1.76%.

In the case of `CC[C@]1(O)C[C@H]2CN(CCc3c([nH]c4ccccc34)[C@@](C(=O)OC)(c3cc4c(cc3OC)N(C=O)[C@H]3[C@@](O)(C(=O)OC)[C@H](OC(C)=O)[C@]5(CC)C=CCN6CC[C@]43[C@@H]65)C2)C1.O=S(=O)(O)O` [VINCRISTINE SULFATE], the Inhibition is reported as 2.79%.

In the case of `CC(=O)CCCCn1c(=O)c2c(ncn2C)n(C)c1=O` [PENTOXIFYLLINE], the Inhibition stood at 9.18%.

In the case of `CN1CCc2cc3c(cc2C(=O)Cc2ccc4c(c2C1)OCO4)OCO3.Cl` [PROTOPINE HYDROCHLORIDE], the Inhibition is 3%.

Regarding `O=c1oc2c(O)c(O)cc3c(=O)oc4c(O)c(O)cc1c4c23` [ELLAGIC ACID], the Inhibition was 7.74%.

In the case of `COc1ccc2c(c1OC)C(=O)O[C@@H]2[C@H]1c2c(cc3c(c2OC)OCO3)CCN1C` [NOSCAPINE], the Inhibition is on record as 1.19%.

On to `CCCCCc1cc(O)cc2c1Oc1cc(O)cc(C(=O)CCCC)c1C(=O)O2`, for which the Inhibition is recorded as 9.72%.

For the molecule `COC(=O)C1C(O)CCC2CN3CCc4c([nH]c5ccccc45)C3CC21` (stereo not given), the Inhibition is listed as 5.27%.

Turning to `COc1ccc(C2CC(=O)c3c(O)cc(OC4OC(CO)C(O)C(O)C4OC4OC(C)C(O)C(O)C4O)cc3O2)cc1O` (stereo not given), the Inhibition is 5.81%.

As for `CC1(C)CC23C4COC(=O)C2CCC1C3CC4=O` (stereo not given), the Inhibition was -0.76%.

For the molecule `CC1(C)C(=O)N2c3ccccc3C3(CC(N4C(=O)c5ccccc5C4=O)C(=O)O3)C2N1C(=O)OCc1ccccc1` (stereo not given), the Inhibition was 1.59%.

As to `COC(=O)NC1C(C)OC(OC2C/C=C(/C)C3C=CC4C(OC5CC(OC6CCC(OC7CC(O)C(OC8CCC(O)C(C)O8)C(C)O7)C(C)O6)C(OC(C)=O)C(C)O5)C(C)CC(C)C4C3(C)/C(O)=C3/C(=O)OC4(CC(C=O)=CC(O)C4/C=C\2C)C3=O)CC1(C)[N+](=O)[O-]` (stereo not given), the Inhibition amounted to 6.38%.

For the molecule `C=C1C(=O)O[C@@H]2[C@H]3O[C@]3(C)CC/C=C(\C)CC[C@@H]12`, the Inhibition is listed as 5.09%.

As for `CC(C)=CC(=O)OC1C2C(C)C(=O)OC2C(O)C(C)C2C=CC(=O)C21C` (stereo not given), the Inhibition was -1.23%.

`COc1cc2c(c(OC)c1OC)-c1ccc(OC)c(=O)cc1[C@@H](NC(C)=O)CC2` [COLCHICINE]: the Inhibition was determined as 3.55%.

Consider `COC(=O)[C@@H]1[C@H]2C[C@@H]3c4[nH]c5ccccc5c4CCN3C[C@@H]2CC[C@@H]1O`, for which the Inhibition came out at 11.73%.

In the case of `COc1cc(C)c2c(c1C=O)Oc1c(c(C)c(O)c3c1C(O)OC3=O)OC2=O` (stereo not given) [STICTIC ACID], the Inhibition stood at 10.36%.

As for `C[C@@H]1C(=O)C[C@H]2C(C)(C)CCC[C@]2(C)[C@@]1(O)CCc1ccoc1`, the Inhibition is recorded as 1.88%.

Consider `CCC1NC(=O)C(NC(=O)c2ncccc2O)C(C)OC(=O)C(c2ccccc2)NC(=O)C2CC(=O)CCN2C(=O)C(Cc2ccccc2)N(C)C(=O)C2CCCN2C1=O` (stereo not given), for which the Inhibition stood at 1.18%.

With `COC(=O)C1C2CC3c4[nH]c5cc(OC)ccc5c4CCN3CC2CC(OC(=O)CCc2cc(OC)c(OC)c(OC)c2)C1OC` (stereo not given), the Inhibition is listed as 1.29%.

`COc1ccc2c(c1)O[C@H]1c3ccc(O)cc3OC[C@@H]21`: the Inhibition was determined as 8.35%.
